Experimental data as given in the supplement of paper PMC4166925.
± gives the standard deviation of the averaged measurements. Whole data set: some 33,000 sequences, median “E-score (dimensionless, -0.5 to 0.5)” near -0.049, cut for the highest 2% near 0.37. The sample holds the highest values, similar sequences and a random draw of the others, so the mix is not that of the screen.

System: T1, PmTbr T-box DNA-binding domain (GST fusion)
T1 sequence: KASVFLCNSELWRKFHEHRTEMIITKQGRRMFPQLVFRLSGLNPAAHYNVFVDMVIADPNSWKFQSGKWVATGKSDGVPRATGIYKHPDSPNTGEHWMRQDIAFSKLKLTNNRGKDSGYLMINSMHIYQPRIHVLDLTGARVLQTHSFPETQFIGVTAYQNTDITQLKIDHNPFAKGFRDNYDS
Assay: PBM E-score of 8-mer (E-score (dimensionless, -0.5 to 0.5)); Tbr is Tbrain of the sea star Patiria miniata (Pm) or the sea urchin Strongylocentrotus purpuratus (Sp); higher = stronger binding preference
Settings: the construct has about 5 more residues each side
In short: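 Expression of GST-fused Tbr T-box DNA-binding domains, each holding the full T-box plus roughly five flanking residues, was carried out in BL21 E. coli at 20 °C, with purification by glutathione affinity chromatography. Universal Agilent arrays made double-stranded by primer extension were incubated with the protein at 200 nM in PBS (pH 7.5), then scanned and quantified. All ungapped 8-mers were scored from probe intensities, and each received an enrichment E-score from the Universal PBM Analysis Suite, averaged over duplicate arrays.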

| Sequence | PBM E-score of 8-mer |
| --- | --- |
| AACTGAGT | -0.0725 ± 0.037 |
| CGTTATCC | -0.058 ± 0.009 |
| GGCTTAAA | -0.302 ± 0.016 |
| CCACAACA | 0.203 ± 0.049 |
| CTTCGCAA | 0.336 ± 0.028 |
| AGGTGATC | 0.219 ± 0.0025 |
| ACACGTGA | 0.292 ± 0.017 |
| CAAGGTAA | 0.00125 ± 0.13 |
| CGCTCATA | -0.08565 ± 0.00083 |
| AAGTGACC | 0.185 ± 0.041 |
| ACCACTCC | 0.0476 ± 0.03 |
| ACGCGACG | 0.237 ± 0.016 |
| CGCAAAAC | 0.0965 ± 0.0024 |
| CTCACAAC | 0.3462 ± 0.0029 |
| AAGGCCAT | -0.225 ± 0.0052 |
| AGATGCTG | -0.149 ± 0.035 |
| CCTCGCAG | 0.0735 ± 0.061 |
| ACCTTTAT | 0.0337 ± 0.024 |
| CGCGAACA | 0.328 ± 0.007 |
| CGAAATCG | 0.231 ± 0.046 |
| ACAACACA | 0.347 ± 0.033 |
| CGTTGACA | 0.405 ± 0.0049 |
| ACGGTGAC | 0.285 ± 0.0079 |
| CAAGTGAC | 0.325 ± 0.021 |
| CAGTGTCA | 0.31 ± 0.017 |

| Sequence | PBM E-score of 8-mer |
| --- | --- |
| CCAGACCA | -0.0405 ± 0.051 |
| CGACGGGA | -0.129 ± 0.036 |
| CCGCACCA | 0.187 ± 0.0087 |
| AGGGTGCG | 0.356 ± 0.052 |
| CGAGGGCA | -0.019 ± 0.015 |
| CGAGGCCC | -0.297 ± 0.064 |
| CACTTCAG | 0.255 ± 0.025 |
| CGGAAAAA | -0.0583 ± 0.12 |
| ACAAGGTC | 0.1572 ± 0.00086 |
| ATAACACC | 0.465 ± 0.0066 |
| AACTTCCG | -0.141 ± 0.013 |
| CAGTGGTA | -0.0733 ± 0.022 |
| AGAACACT | 0.133 ± 0.04 |
| ACTGTGAC | 0.239 ± 0.026 |
| CGCGAAAA | 0.359 ± 0.019 |
| AGAGTTAT | -0.0216 ± 0.013 |
| ATTATCAC | 0.38 ± 0.053 |
| GCCTCACA | 0.224 ± 0.031 |
| GACAACAC | 0.391 ± 0.014 |
| AACACACC | 0.3 ± 0.019 |
| GATTAGAC | -0.0447 ± 0.044 |
| GATCGCAC | 0.42 ± 0.018 |
| CGTTCAAG | -0.177 ± 0.028 |
| ACACGTAG | 0.206 ± 0.0044 |
| TCACACCA | 0.48075 ± 0.00012 |

| Sequence | PBM E-score of 8-mer |
| --- | --- |
| ACACATAG | 0.268 ± 0.022 |
| ACTCACCA | -0.0425 ± 0.12 |
| GCCGACAC | 0.382 ± 0.03 |
| GGTCACAA | 0.212 ± 0.048 |
| ACTGTTAG | 0.217 ± 0.017 |
| AAAAGACT | -0.205 ± 0.034 |
| CTAACACC | 0.4751 ± 0.004 |
| AGGTGCAA | 0.4484 ± 0.0012 |
| AGAAGGTC | -0.315 ± 0.034 |
| GTAGTCTA | -0.207 ± 0.03 |
| ACGTGACG | 0.346 ± 0.0083 |
| AATGCTGG | -0.209 ± 0.026 |
| ATTAAGTA | -0.154 ± 0.096 |
| CTCGCTAC | 0.0679 ± 0.05 |
| AAGGGATT | -0.212 ± 0.11 |
| AAGTGACA | 0.458 ± 0.0065 |
| ACACATTG | 0.39 ± 0.017 |
| CCGCTAAA | 0.275 ± 0.022 |
| CCACGTTA | 0.131 ± 0.0074 |
| GGTGACAC | 0.4691 ± 0.0035 |
| CAGGTGTC | 0.4791 ± 0.0044 |
| TCCTATAA | -0.189 ± 0.068 |
| ACGTGTGA | 0.4818 ± 0.0022 |
| AGGCGTGG | 0.265 ± 0.016 |
| AGATCGTA | 0.0776 ± 0.06 |

| Sequence | PBM E-score of 8-mer |
| --- | --- |
| AGGCACCA | -0.171 ± 0.024 |
| ACACATTC | 0.387 ± 0.016 |
| ATTGGCAG | 0.0761 ± 0.012 |
| TACCATAA | -0.0564 ± 0.0014 |
| GACCTCTC | -0.109 ± 0.026 |
| CGCAGCCA | 0.00214 ± 0.11 |
| CCAACACA | 0.241 ± 0.023 |
| ATAACATC | -0.101 ± 0.065 |
| TGTGACAA | 0.42 ± 0.028 |
| ACTCGCGC | 0.29 ± 0.014 |
| GGTGCGGA | 0.405 ± 0.015 |
| GTCGACAC | 0.406 ± 0.013 |
| CTAGGTGA | 0.398 ± 0.014 |
| AAGGTGAC | 0.426 ± 0.011 |
| CGTGTGTA | 0.00111 ± 0.014 |
| TGGCTACA | -0.117 ± 0.0015 |
| CGTTCACA | 0.406 ± 0.012 |
| CGCGCATC | 0.0691 ± 0.012 |
| AGTGCCAG | 0.2664 ± 0.0016 |
| CTGCCAAA | 0.186 ± 0.061 |
| CACCGTCC | 0.0123 ± 0.0021 |
| GGTGTCCA | 0.294 ± 0.021 |
| CTCGCATC | 0.176 ± 0.033 |
| CTTCGCCC | -0.0791 ± 0.096 |
| GCGCACCA | -0.0144 ± 0.01 |

| Sequence | PBM E-score of 8-mer |
| --- | --- |
| CGTGTCAG | 0.31284 ± 0.00018 |
| GACCTTTA | -0.207 ± 0.088 |
| TATGGTGA | 0.074 ± 0.043 |
| AACCTACG | -0.21 ± 0.0028 |
| ATCTTAGA | -0.0793 ± 0.081 |
| CCCAAGCC | -0.228 ± 0.037 |
| ACCTAGTG | 0.223 ± 0.013 |
| GATTCACC | -0.167 ± 0.0053 |
| ATCTGTGA | 0.282 ± 0.0073 |
| AGCACCGA | -0.00405 ± 0.11 |
| GGTGTCTA | 0.376 ± 0.007 |
| AGGTGACA | 0.4826 ± 0.00079 |
| GCGGTGCC | 0.0932 ± 0.011 |
| GATTTGGC | 0.249 ± 0.01 |
| CCTGGAAA | -0.133 ± 0.014 |
| CTAGTCCC | -0.132 ± 0.064 |
| ACACCCTA | 0.383 ± 0.018 |
| GATGGCCC | -0.138 ± 0.0089 |
| ACCACCAC | 0.0224 ± 0.049 |
| ACGTGTAA | 0.31 ± 0.0077 |
| GTTTTTAA | -0.131 ± 0.14 |
| AAAAGGTT | -0.0316 ± 0.041 |
| ATGGTGCG | 0.187 ± 0.036 |
| ATAGGTAC | -0.105 ± 0.041 |
| CAGACCTG | -0.0919 ± 0.036 |

| Sequence | PBM E-score of 8-mer |
| --- | --- |
| CGTGGCAC | 0.233 ± 0.052 |
| GTCAAAAA | 0.0926 ± 0.056 |
| ATCACCCA | 0.276 ± 0.021 |
| AAAGGTGT | 0.478 ± 0.0057 |
| CCACCTAG | 0.264 ± 0.0049 |
| GCACAGGA | -0.162 ± 0.05 |
| GCCAACAC | 0.354 ± 0.0042 |
| AACCTTTA | -0.0895 ± 0.057 |
| ATACCTAC | -0.172 ± 0.0048 |
| AGTGACGA | 0.358 ± 0.016 |
| GCTACAGC | -0.2 ± 0.12 |
| GGTGCTTA | 0.0849 ± 0.048 |
| CAATGTCG | 0.119 ± 0.014 |
| CAGCGTGA | 0.266 ± 0.0088 |
| GCATCAAC | 0.0651 ± 0.026 |
| ACGTGATG | 0.137 ± 0.028 |
| GCTTTACC | -0.126 ± 0.066 |
| GTGACAAC | 0.4452 ± 0.0036 |
| AATGTCGG | -0.0392 ± 0.026 |
| TCGCTTCA | 0.177 ± 0.02 |
| GCGACACC | 0.462 ± 0.011 |
| AAAGGTGG | 0.234 ± 0.084 |
| ATTTGGTC | -0.154 ± 0.024 |
| GAGGAGAA | -0.158 ± 0.088 |
| CTGTGTCA | 0.216 ± 0.027 |

| Sequence | PBM E-score of 8-mer |
| --- | --- |
| AATGTGTG | 0.408 ± 0.014 |
| AGATAAAT | -0.223 ± 0.057 |
| TACTACGA | 0.0382 ± 0.023 |
| GGTGCCAA | 0.454 ± 0.006 |
| CCGGTGTA | 0.0868 ± 0.027 |
| ACACCTGT | 0.472 ± 0.00061 |
| CGTGCTAA | 0.378 ± 0.021 |
| GCTGTGAA | 0.3817 ± 0.0019 |
| AGTGTGAT | 0.463 ± 0.0063 |
| CGAGGTAC | -0.1003 ± 0.00044 |
| CGAATTCC | -0.164 ± 0.079 |
| AAAACGGG | -0.146 ± 0.0023 |
| GAGGTGAC | 0.4496 ± 0.0027 |
| ATGAATCA | -0.129 ± 0.0053 |
| CTCACCGA | 0.00965 ± 0.039 |
| TCCTGCCA | 0.183 ± 0.019 |
| AGGCGACA | 0.3974 ± 0.0038 |
| CACCTTCA | 0.436 ± 0.0071 |
| AGAAGTCC | 0.0869 ± 0.022 |
| CAGGGTGC | 0.271 ± 0.036 |
| GATATAAC | 0.115 ± 0.0035 |
| CCGTGTCG | 0.144 ± 0.045 |
| ATGACACG | 0.312 ± 0.017 |
